# Out of some 310,000 compounds screened, about 14,000 (4.5%) showed an effect of 50% or more. The effect is printed as a negative number. Only a selection was taken, and strong results are over-represented in it overall.
# Target: human ether-à-go-go-related gene (hERG) potassium channel (human, UniProt Q12809)
# Assay: primary screen, population patch clamp on CHO cells stably expressing hERG; higher = less effect of the substance
# 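Further: peak tail current of the secondary pulse compared with the same well before compound.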
# human ether-à-go-go-related gene (hERG) potassium channel, sequence (Q12809 whole entry, looked up): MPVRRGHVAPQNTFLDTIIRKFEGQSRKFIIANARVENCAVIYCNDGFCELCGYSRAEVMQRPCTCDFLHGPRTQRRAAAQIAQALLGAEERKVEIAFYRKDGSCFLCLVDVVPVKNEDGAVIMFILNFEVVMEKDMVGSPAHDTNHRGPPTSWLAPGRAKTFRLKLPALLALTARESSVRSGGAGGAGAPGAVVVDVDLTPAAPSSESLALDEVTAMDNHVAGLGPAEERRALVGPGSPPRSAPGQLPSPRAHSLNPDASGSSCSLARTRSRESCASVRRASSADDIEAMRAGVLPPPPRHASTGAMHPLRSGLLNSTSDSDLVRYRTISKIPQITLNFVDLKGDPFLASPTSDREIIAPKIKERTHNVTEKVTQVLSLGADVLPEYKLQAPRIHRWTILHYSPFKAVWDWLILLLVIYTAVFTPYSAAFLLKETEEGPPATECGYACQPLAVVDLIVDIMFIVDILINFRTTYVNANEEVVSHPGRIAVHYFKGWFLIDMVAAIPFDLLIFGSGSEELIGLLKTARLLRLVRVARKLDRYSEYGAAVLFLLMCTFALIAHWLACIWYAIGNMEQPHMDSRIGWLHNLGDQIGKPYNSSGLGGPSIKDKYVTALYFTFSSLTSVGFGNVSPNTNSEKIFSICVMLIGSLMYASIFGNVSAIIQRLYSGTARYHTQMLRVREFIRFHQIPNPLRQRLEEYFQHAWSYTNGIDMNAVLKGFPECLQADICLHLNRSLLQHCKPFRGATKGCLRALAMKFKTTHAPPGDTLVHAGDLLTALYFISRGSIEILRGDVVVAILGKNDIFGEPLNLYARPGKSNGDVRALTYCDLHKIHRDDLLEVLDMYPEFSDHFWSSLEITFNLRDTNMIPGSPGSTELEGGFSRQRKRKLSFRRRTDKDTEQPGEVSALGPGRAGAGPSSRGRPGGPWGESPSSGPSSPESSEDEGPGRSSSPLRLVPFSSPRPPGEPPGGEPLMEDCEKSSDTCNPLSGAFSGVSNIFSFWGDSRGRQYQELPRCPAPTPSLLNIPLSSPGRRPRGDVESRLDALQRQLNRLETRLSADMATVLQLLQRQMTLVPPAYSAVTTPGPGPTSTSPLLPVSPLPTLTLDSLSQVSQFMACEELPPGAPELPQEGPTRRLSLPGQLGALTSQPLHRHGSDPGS
row,SMILES,"hERG current change (%, negative = inhibition) at 10uM [%]"
1,CCN1/C(=C/C=C/c2sc3ccccc3[n+]2CC)Sc2ccccc21.[I-],-73.8
2,COc1cccc(OCC(O)CN2CCN(C(c3ccccc3)c3ccccc3)CC2)c1.Cl (stereo not shown),-43.6
3,CN(C)S(=O)(=O)N1CCN(c2ccnc3cc(Cl)ccc23)CC1,-76.2
4,O=c1[nH]nc(CNc2ccc(O)cc2)c2ccccc12,-6.61
5,COc1ccc(C(N)=O)cc1NC(=O)c1cccc(F)c1,18.9
6,CCOC(=O)C1=NN(c2ccccc2)C(c2ccccc2)CC1=O (stereo not shown),5.31
7,COc1ccccc1OCC(O)Cn1c(=N)n(Cc2ccccc2)c2ccccc21.Cl (stereo not shown),-71
8,Cn1cc(/C=C(\NC(=O)c2ccccc2Cl)C(=O)NCCCn2ccnc2)c2ccccc21,8.3
9,OCCC1CN(Cc2ccc3ncccc3c2)CCN1Cc1ccccc1 (stereo not shown),-14.8
10,CCOc1cc2c(cc1OCC)-n1cccc1C(c1ccc(C)cc1C)NC2.Cl (stereo not shown),-0.599
11,CC1CCC(C(C)C)C(OC(=O)Cn2c(COc3ccccc3)[n+](C)c3ccccc32)C1.[Cl-] (stereo not shown),-80.4
12,Cc1noc(C)c1C(=O)N1CCCC(C(=O)c2cccc(C(F)(F)F)c2)C1 (stereo not shown),-22.6
13,Cc1ccc2c(c1)cc(CN(Cc1ccc3c(c1)OCO3)C(=O)c1cnccn1)c1nnnn12,-45.7
14,Cc1c(NC(=O)CN2CCN(c3ccc(O)cc3)CC2)c(=O)n(-c2ccccc2)n1C,21
15,Cc1cc(C)nc(SCCc2ccncc2)n1.Cl,9.82
16,COc1ccc(OCC(=O)N/N=C2\CCCCc3ccccc32)cc1,-12.3
17,O=C(/C(C=Nc1ccc(Br)cc1)=C(/O)c1ccco1)C(F)(F)F,-52.6
18,COc1ccc(O)c2c(=O)c3c(OC)cc4c(c3oc12)C1C=COC1O4 (stereo not shown),4.03
19,Cc1sc2nc(CN3CCOCC3)nc(NCCc3ccccc3)c2c1C,-30
20,COC(=O)c1cc(S(=O)(=O)NCCc2ccccc2)c[nH]1,5.93
21,COc1ccc(-c2cn[nH]c2-c2ccc(OCC(=O)NN)cc2O)cc1,17.4
22,C=CCn1c(SCC(=O)NCCO)nc2sc(C)c(C)c2c1=O,11.6
23,O=c1[nH]c(=S)c2ncn(-c3ccccc3)c2[nH]1,11.7

row,SMILES,"hERG current change (%, negative = inhibition) at 10uM [%]"
1,CN(CCO)c1nc2c(c(=O)n(Cc3ccc(Cl)cc3)c(=O)n2C)n1C,3.79
2,Cc1ccc(C(=O)OCC(=O)N(C)C2CCS(=O)(=O)C2)cc1S(=O)(=O)N1CCCCC1 (stereo not shown),-16.5
3,CCOC(=O)C1(CCc2ccccc2)CCN(C2CCSCC2)CC1,-76.3
4,CC(C)c1ccc(N(CC(=O)NCC2CCCO2)C(=O)Cn2nnc(-c3cccs3)n2)cc1 (stereo not shown),-42.5
5,COc1ccc(OCCn2cncn2)cc1,12.6
6,Cc1ccc(NC2=Nc3ccccc3CS2)cc1,8.04
7,O=C(Cc1ccc([N+](=O)[O-])cc1)N1CCN(c2ccc([N+](=O)[O-])cc2)CC1,-73.7
8,CC(C)OC(=O)CSc1nnc(CNc2ccc(Cl)cc2)n1Cc1ccccc1,-33
9,O=P(c1ccccc1)(c1ccccc1)c1nc(-c2ccc(Cl)cc2)oc1N1CCOCC1,-74.1
10,COc1ccc(Oc2ccc(C(F)(F)F)cc2NC(=O)c2ccc(F)cc2)cc1,6.56
11,Cc1ccc(CNC(=O)CCC2CCCN(C(=O)CCC(F)(F)F)C2)o1 (stereo not shown),3.62
12,O=C(CN(Cc1ccccc1)S(=O)(=O)c1ccccc1)NC1CC1,-3.03
13,Cc1cc(C)c(OCCN(C)C)c(Cl)c1.O=C(O)C(=O)O,-21.1
14,COc1ccc(C2=Nc3cccc4cccc(c34)N2)cc1,9.66
15,CNS(=O)(=O)c1ccc(NC(=S)Nc2ccc3c(c2)OCO3)cc1,8.16
16,C=CCN1C(=O)NC(=O)/C(=C/c2ccoc2)C1=O,20.5
17,O=C(Nc1cccc(-c2csc(Nc3cccc(C(F)(F)F)c3)n2)c1)c1cc([N+](=O)[O-])cc(C(F)(F)F)c1,5.05
18,COc1ccc([C@@H]2[C@@H]3C(=O)N(C(C)(C)C)C(=O)[C@@H]3[C@]3(Cc4ccccc4)C(=O)N(c4ccc(C)cc4)C(=O)N23)cc1,2.04
19,N/C(=N\OC(=O)CCC1CCCC1)c1cccc([N+](=O)[O-])c1,-70.4
20,COc1ccc(OC(C)C(=O)Nc2ccc([N+](=O)[O-])cc2)cc1 (stereo not shown),3.6
21,CCOC(=O)C1=C(c2ccccc2)N=C2SCC(=O)N2C1c1ccc(OCC)c(OCC)c1 (stereo not shown),6.45
22,COc1cc(NS(=O)(=O)c2ccc(N/C=C(\C=O)c3nc4cc(Cl)ccc4o3)cc2)nc(OC)n1,-2.34
23,Cc1ccc(C(=O)NCC(=O)NCC(=O)OCC(=O)c2ccc(Br)cc2)cc1,7.3
